Compound activity: PubChem BioAssay, Broad Institute
Only some compounds are listed: those with a hit (about 4.1% of all), similar ones and a draw of the others.
NSD2 inh = NSD2 histone methyltransferase inhibitors, primary screen, biochemical, AlphaScreen, single concentration, set 2; Histone-lysine N-methyltransferase NSD2 (Homo sapiens), O96028; NSD2 peptide methylation, 120 min; inhibition, % at 12.5 µM; 310,000 compounds, 0.54% hits; AID 743445, 2014; in the data active means inhibition above about 50%
CFTR F508del cor = F508del CFTR correction, initial screen, CFBE line, single point; activity (quench increase), % at 7.58 µM; 350,000 compounds, 0.36% hits; CFBE cells, YFP halide quenching; stimulated with forskolin plus potentiator P3; % fluorescence drop versus neutral controls; AID 720511, 2013;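 active means mean added fluorescence quench of at least 8% versus neutral control, with both replicates also reaching 8%; inconclusive means only one of the mean or replicate conditions met; inactive means mean below 8% and not both replicates reaching 8%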;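 further: cells transiently co-express mutant CFTR-F508del with the halide-sensitive YFP; corrector assay measuring rescue of mutant channel to the surface after 24 h compound exposure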
HIV Env fusion = inhibitors of HIV-1 Env-driven cell-cell fusion, primary screen, HeLa-JRFL effector, CEM21 target cells, luciferase; AID 651610, 2012; 360,000 compounds, 1.1% hits; inhibition, % at 12.3 µM;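 active means mean replicate inhibition score of at least 50 and every replicate individually at or above 50; inconclusive means only one of the two criteria met; inactive means mean below 50 and not all replicates reaching 50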;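 further: 0% = plate neutral controls and 100% = maraviroc near 300 nM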
CASP6 VEID inh = human caspase-6 inhibitors, primary screen, biochemical, VEID-R110 fluorescence, single point, set 2; purified caspase-6, Z-VEID-R110 cleavage fluorescence; 350,000 compounds, 0.53% hits; inhibition, % at 12.5 µM;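 active means mean inhibition across replicates at least about 35%, with every replicate also reaching that limit, limit read from the data; inconclusive means only one of the two criteria met; inactive means neither criterion met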;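 further: 0% = median of neutral control wells and 100% = no fluorescence left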
Target sequence (P55212 24-179 limits assumed): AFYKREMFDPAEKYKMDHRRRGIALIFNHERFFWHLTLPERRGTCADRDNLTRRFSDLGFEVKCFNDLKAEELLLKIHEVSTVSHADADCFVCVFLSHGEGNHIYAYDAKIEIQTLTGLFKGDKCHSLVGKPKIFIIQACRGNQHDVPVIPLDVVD
Target sequence (P55212 194-293 limits assumed): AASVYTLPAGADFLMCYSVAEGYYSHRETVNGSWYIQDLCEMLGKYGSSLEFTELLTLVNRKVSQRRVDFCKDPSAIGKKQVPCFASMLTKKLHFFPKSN
ALR inh = inhibitors of human ALR sulfhydryl oxidase, primary screen, biochemical, H2O2 detection, HRP-luminol luminescence, single point. FAD-linked sulfhydryl oxidase ALR (Homo sapiens), P55789. 290,000 compounds, 3.8% hits. purified ALR, DTT oxidation. inhibition, % (test concentration not listed). AID 485317, 2010;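 active means mean replicate inhibition above about 79%, with every replicate also reaching it, limit read from the data; inconclusive means only one of the two criteria met; inactive means mean below limit and not every replicate reaching it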
Target sequence (P55789 whole entry, looked up): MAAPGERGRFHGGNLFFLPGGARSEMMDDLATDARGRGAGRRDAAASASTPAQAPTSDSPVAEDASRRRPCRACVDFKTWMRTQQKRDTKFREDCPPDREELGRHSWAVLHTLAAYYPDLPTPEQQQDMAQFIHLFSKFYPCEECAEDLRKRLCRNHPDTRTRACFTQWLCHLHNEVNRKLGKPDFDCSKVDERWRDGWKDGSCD
PglD DTNB = C. jejuni PglD acetyltransferase inhibitors, primary screen, biochemical, DTNB colorimetric, single point | purified PglD enzyme, DTNB colorimetric CoA detection | inhibition, % at 12.5 µM | 360,000 compounds, 0.098% hits | AID 602405, 2012; in the data active means inhibition above about 16%, passing the limit was not always enough; inconclusive means no clear call, values can overlap the other calls
Active calls of the source: *; ? = inconclusive; · = no result shown; [ ] = remark or other dose.

SMILES | NSD2 inh | CFTR F508del cor | HIV Env fusion | CASP6 VEID inh | ALR inh | PglD DTNB
CC1CCCC2(C1)NC(=S)N(c1ccccc1)N2 (stereo unspecified) | 1 | 0 | · | 1 | 43 | -4
COc1ccc(/C=C2\CCCC3C2=NN(C(=O)c2scnc2C)C3c2ccc(OC)c(OC)c2)cc1OC (stereo unspecified) | 0 | · | 66* | · | -10 | -3
CC1(C)CC(=O)C2=C(C1)Nc1ccccc1NC2c1nc2ccccc2[nH]1 (stereo unspecified) | · | 5 | -10 | 1 | 98* | ·
C[C@H]1CN([C@@H](C)CO)C(=O)c2cc(Br)cnc2O[C@@H]1CN(C)C(=O)Nc1ccc(F)cc1 | · | · | 11[16.7 µM] | · | · | -3
Cc1ccc(N/N=C(\C#N)C(=N)N2CCOCC2)cc1 | 1 | 2 | -15 | 2 | 98* | ·
O=C(NC1CCCCC1)c1cc(C2CC2)nn1-c1ccccc1 | 14 | 22* | · | 1 | · | -5
CCc1nc(SCC(=O)Nc2ccc(C(=O)O)cc2)n[nH]1 | · | -1 | 2 | 1 | 99* | 2
Cc1ccc(C(=O)CSc2nc(N)cc(=O)[nH]2)cc1C | -2 | 1 | -13 | 0 | 99* | 5
O=[n+]1cc(-c2cc3ccccc3o2)n([O-])c2c1CCCC2 | -7 | · | -73 | · | 98* | -4
Cc1ccc(-n2c(-c3ccccc3)c[n+]3c2CCC3)cc1 | -1 | -4 | 62* | -6 | -11 | ·
CNc1nc(-c2c[nH]c3ccccc23)cs1 | 2 | · | · | · | · | 10
N#CC1=C(N)NC(SCC(=O)Nc2ccc(Br)cc2)=C(C#N)C12CCCCC2 | -3 | · | · | · | 97* | -6
C[C@H](CO)N1C[C@H](C)[C@H](CN(C)C(=O)CC2CC2)Oc2cc(C3=CCCC3)ccc2S1(=O)=O | · | 1 | -15[16.7 µM] | 0 | · | 1
COc1ccc(N(C(=O)CCl)C(C(=O)NC2CCCCC2)c2cccnc2)cc1 (stereo unspecified) | 12 | · | 51* | · | 1 | ·
O=[N+]([O-])c1cccc(CN2CCN(c3cccc4[nH]ccc34)CC2)c1 | 10 | 3 | -10 | -4 | 99* | 5
C[C@H]1CN([C@@H](C)CO)C(=O)Cc2cc(N(C)C)ccc2O[C@H]1CN(C)CC1CC1 | · | -1 | 59*[16.7 µM] | -7 | · | 5
CCCC#Cc1ccc([C@H]2[C@@H](CO)N3C(=O)CN(C(=O)c4ccccc4)C[C@H]23)cc1 | · | 2 | · | 1 | · | ·
C[C@@H]1CN([C@H](C)CO)C(=O)Cc2cc(NC(=O)Nc3cccc4ccccc34)ccc2O[C@@H]1CN(C)S(=O)(=O)c1ccc(F)cc1 | · | 0 | 8[16.7 µM] | 3 | · | 2
CCC1(C)OC(=O)N2CCc3c(C)[nH]c4c(C)ccc(c34)C21C (stereo unspecified) | · | 0 | -36 | 1 | 98* | 4
O=c1cc(CSc2ccccc2)[nH]c2ccccc12 | -2 | 1 | 17 | 3 | -2 | -6
COC(=O)C1=C(C)N(Cc2cccc(C(F)(F)F)c2)C(=NCc2ccc(OC)cc2)NC1c1ccccc1 (stereo unspecified) | · | -1 | 55* | 20 | · | ·
CCN(CCCNC(=O)C1CCC(=O)N1C1CCCC1)c1cccc(C)c1 (stereo unspecified) | -3 | · | · | · | · | -3
Cc1ccc(N/N=C(\C#N)C(N)=S)cc1C | 21 | -1 | -12 | -1 | · | ·
OC[C@H]1[C@@H](c2ccc(-c3cccnc3)cc2)[C@@H]2CN(CC3CCOCC3)CCCCN12 | · | 0 | · | 0 | · | -1
CC(C)CNC(=O)[C@@H]1c2ccccc2C(=O)N(CC23CC4CC(CC(C4)C2)C3)[C@H]1c1ccc(CO)cc1 | · | -4 | 61*[16.7 µM] | 2 | · | 4
SMILES | NSD2 inh | CFTR F508del cor | HIV Env fusion | CASP6 VEID inh | ALR inh | PglD DTNB
O=C(C[C@@H]1CC[C@@H](NC(=O)c2cccnc2)[C@H](CO)O1)NCc1ccncn1 | · | 2 | 0[16.7 µM] | · | · | -2
C[C@H](CO)N1C[C@H](C)[C@H](CN(C)S(=O)(=O)c2ccccc2)Oc2ccc(NS(=O)(=O)c3ccc(Cl)cc3)cc2CC1=O | · | 0 | 56*[16.7 µM] | 1 | · | 0
Clc1cccc(-c2nnc(SCc3nc4ccccc4[nH]3)n2Cc2ccco2)c1 | 2 | · | ? | · | 1 | 2
COc1ccc2c3c(n(C)c2c1)[C@H](CO)N(CC1CC1)CC31CN(Cc2nccs2)C1 | · | 1 | · | -7 | · | ·
CCC(=O)Nc1ccc2c(c1)C(=O)N(C)C[C@@H](OC)[C@@H](C)CN(C(=O)NC(C)C)[C@@H](C)CO2 | · | 0 | · | 0 | · | -2
Cc1ccc(-c2nc3ncccn3c2NC2CCCC2)o1 | -6 | · | -30 | · | 99* | 3
Cn1c(Nc2ccc(F)cc2)nc2ccccc21 | -2 | 4 | -38 | -1 | 62 | 8
C/C(=N\NC(=O)c1cccc(N/N=C(\C)c2ccc([N+](=O)[O-])cc2)c1)c1ccc([N+](=O)[O-])cc1 | -2 | 1 | 6 | 4 | -4 | ·
C[C@H]1CN([C@@H](C)CO)S(=O)(=O)c2ccc(-c3ccncc3)cc2O[C@@H]1CN(C)C(=O)C1CCCCC1 | · | 0 | 7[16.7 µM] | · | · | ·
CC(=O)NC1C(=O)N=C(SCC(=O)Nc2ccc(C(F)(F)F)cc2Cl)NC1=O (stereo unspecified) | 4 | 1 | -22 | · | 98* | ·
Cc1cc(NC(=O)c2ccc(Cl)cc2Cl)n(-c2ccccc2)n1 | · | -3 | 7 | 3 | 10 | 1
CC(/C=N/Nc1nc(C)cc(=O)[nH]1)=C\c1ccccc1 | 0 | -2 | 13 | 2 | 1 | 7
CCOC(=O)c1ccc(NC(=O)NCc2c(C)nn(CC)c2C)cc1 | -8 | -1 | 21 | 2 | 2 | 0
Nc1ncnc2c(C3OC(CO)C(O)C3O)c[nH]c12 (stereo unspecified) | · | 2 | 95* | -1 | · | ·
CCOC(=O)N1CCN(C(=O)CS(=O)Cc2nc(-c3ccc(OC)c(OC)c3)oc2C)CC1 (stereo unspecified) | -1 | 2 | -8 | -3 | 99* | -1
COc1ccc2c(C)cc(SCC(=O)c3ccc4c(c3)OCO4)nc2c1 | -2 | · | 35 | · | 99* | ·
CC(=O)c1cccc(NC(=O)CSc2nc(=O)n(CCCN3CCOCC3)c3c2CCC3)c1 | 0 | 1 | 1 | 1 | 98* | -5
Cc1c(NS(=O)(=O)c2ccc3nc(COc4ccccc4Cl)[nH]c3c2)c(=O)n(-c2ccccc2)n1C | -8 | 2 | 7 | 3 | 99* | -3
CN1C(=O)c2cc(NC(=O)C3CC3)ccc2OC[C@H]2O[C@H](CC(=O)NCC3CCCCC3)CC[C@@H]21 | · | 0 | -16[16.7 µM] | 2 | · | -1
